Structures are written as SMILES.

Assay [1] deals with Mast/stem cell growth factor receptor Kit (Homo sapiens) (UniProt P10721). To be noted: at 1 µM.
Assay [2] deals with Mast/stem cell growth factor receptor Kit (Homo sapiens), P10721 [D816V]. To be noted: at 0.1 µM.
The test system is the same in assay [3]. The note with it: at 1 µM.
In assay [4] the test system is Mast/stem cell growth factor receptor Kit (Homo sapiens), P10721 [T670I]. To be noted: at 0.1 µM.
Assay [5] shares this test system. The note with it: at 1 µM.
In assay [6] the test system is Mast/stem cell growth factor receptor Kit (Homo sapiens), P10721 [V560G]. The note with it: at 0.1 µM.
For assay [7] the test system is unchanged. The note with it: at 1 µM.
Assay [8] concerns the target Tyrosine-protein kinase Lck (Homo sapiens) (UniProt P06239). To be noted: at 0.1 µM.
Assay [9] has the same target. To be noted: at 1 µM.
Assay [10] concerns the target Leukocyte tyrosine kinase receptor (Homo sapiens) (UniProt P29376). To be noted: at 0.1 µM.
Assay [11] shares this target. To be noted: at 1 µM.
Assay [12] addresses Tyrosine-protein kinase Lyn (Homo sapiens) (UniProt P07948). To be noted: at 0.1 µM.
The target is the same in assay [13]. To be noted: at 1 µM.
For assay [14] the target is unchanged. To be noted: at 0.1 µM. This is another data set of the same source.
Assay [15] has the same target. To be noted: at 1 µM. The source holds these as a separate data set.
For assay [16], the target named is T1, Tyrosine-protein kinase Mer (Homo sapiens) (UniProt Q12866).
T1 sequence (whole entry): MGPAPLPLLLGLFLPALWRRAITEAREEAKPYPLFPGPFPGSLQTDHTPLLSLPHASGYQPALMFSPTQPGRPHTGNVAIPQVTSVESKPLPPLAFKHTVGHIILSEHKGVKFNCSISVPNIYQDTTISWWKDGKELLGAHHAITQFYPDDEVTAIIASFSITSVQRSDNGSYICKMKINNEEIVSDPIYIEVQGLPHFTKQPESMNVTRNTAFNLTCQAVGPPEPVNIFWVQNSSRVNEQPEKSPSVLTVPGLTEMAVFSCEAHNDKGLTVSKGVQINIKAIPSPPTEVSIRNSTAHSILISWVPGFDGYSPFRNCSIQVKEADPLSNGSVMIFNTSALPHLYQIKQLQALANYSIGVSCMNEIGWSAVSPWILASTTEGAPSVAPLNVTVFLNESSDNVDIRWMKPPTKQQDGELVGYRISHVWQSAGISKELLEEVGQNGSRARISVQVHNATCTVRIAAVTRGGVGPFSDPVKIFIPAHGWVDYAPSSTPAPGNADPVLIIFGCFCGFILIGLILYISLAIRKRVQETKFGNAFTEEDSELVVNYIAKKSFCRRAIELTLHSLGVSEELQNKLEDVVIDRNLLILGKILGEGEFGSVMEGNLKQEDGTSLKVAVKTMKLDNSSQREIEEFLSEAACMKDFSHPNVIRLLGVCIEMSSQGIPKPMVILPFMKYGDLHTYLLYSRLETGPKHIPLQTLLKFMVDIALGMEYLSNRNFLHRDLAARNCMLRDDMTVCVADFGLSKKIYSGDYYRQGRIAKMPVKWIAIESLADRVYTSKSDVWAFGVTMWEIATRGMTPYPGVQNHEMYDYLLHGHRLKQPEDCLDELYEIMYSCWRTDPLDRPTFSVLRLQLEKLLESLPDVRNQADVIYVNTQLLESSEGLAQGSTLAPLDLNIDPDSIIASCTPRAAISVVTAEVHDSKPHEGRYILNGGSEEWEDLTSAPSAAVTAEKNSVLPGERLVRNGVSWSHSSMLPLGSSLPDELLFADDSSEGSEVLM
The note with it: at 0.1 µM.

In assay [17] the target is T1, Tyrosine-protein kinase Mer (Homo sapiens). The note with it: at 1 µM.
Assay [18] deals with Hepatocyte growth factor receptor (Homo sapiens) (UniProt P08581). To be noted: at 0.1 µM.
Assay [19] has the same target. To be noted: at 1 µM.
The target of assay [20] is T2, Muscle, skeletal receptor tyrosine-protein kinase (Homo sapiens) (UniProt O15146).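 Note: values are mean inhibition of MuSK from the GSK PKIS kinase screening panel.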
T2 sequence (whole entry): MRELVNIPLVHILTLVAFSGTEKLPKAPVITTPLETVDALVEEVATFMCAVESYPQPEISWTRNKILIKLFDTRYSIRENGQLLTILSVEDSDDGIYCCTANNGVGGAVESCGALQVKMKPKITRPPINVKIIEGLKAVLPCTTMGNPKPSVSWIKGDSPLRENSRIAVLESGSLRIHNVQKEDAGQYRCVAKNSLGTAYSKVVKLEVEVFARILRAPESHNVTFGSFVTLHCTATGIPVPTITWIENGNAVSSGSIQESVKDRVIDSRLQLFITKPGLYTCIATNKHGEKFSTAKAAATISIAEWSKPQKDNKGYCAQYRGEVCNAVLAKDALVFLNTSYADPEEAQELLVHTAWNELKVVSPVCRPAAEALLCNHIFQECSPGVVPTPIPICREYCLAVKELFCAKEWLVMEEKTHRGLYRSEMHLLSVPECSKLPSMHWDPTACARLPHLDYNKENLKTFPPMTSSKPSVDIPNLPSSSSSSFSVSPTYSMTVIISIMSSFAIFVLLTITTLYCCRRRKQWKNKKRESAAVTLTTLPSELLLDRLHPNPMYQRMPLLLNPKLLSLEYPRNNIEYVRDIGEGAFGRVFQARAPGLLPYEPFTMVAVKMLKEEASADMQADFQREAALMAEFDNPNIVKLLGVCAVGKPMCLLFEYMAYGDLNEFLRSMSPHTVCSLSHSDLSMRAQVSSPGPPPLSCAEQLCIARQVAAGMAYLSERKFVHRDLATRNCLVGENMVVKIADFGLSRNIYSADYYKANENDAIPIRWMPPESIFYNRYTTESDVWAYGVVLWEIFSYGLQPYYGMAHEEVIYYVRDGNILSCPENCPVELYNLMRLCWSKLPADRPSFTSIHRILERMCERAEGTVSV
The note with it: at 0.1 µM.

Mast/stem cell growth factor receptor Kit (Homo sapiens), sequence (P10721 whole entry): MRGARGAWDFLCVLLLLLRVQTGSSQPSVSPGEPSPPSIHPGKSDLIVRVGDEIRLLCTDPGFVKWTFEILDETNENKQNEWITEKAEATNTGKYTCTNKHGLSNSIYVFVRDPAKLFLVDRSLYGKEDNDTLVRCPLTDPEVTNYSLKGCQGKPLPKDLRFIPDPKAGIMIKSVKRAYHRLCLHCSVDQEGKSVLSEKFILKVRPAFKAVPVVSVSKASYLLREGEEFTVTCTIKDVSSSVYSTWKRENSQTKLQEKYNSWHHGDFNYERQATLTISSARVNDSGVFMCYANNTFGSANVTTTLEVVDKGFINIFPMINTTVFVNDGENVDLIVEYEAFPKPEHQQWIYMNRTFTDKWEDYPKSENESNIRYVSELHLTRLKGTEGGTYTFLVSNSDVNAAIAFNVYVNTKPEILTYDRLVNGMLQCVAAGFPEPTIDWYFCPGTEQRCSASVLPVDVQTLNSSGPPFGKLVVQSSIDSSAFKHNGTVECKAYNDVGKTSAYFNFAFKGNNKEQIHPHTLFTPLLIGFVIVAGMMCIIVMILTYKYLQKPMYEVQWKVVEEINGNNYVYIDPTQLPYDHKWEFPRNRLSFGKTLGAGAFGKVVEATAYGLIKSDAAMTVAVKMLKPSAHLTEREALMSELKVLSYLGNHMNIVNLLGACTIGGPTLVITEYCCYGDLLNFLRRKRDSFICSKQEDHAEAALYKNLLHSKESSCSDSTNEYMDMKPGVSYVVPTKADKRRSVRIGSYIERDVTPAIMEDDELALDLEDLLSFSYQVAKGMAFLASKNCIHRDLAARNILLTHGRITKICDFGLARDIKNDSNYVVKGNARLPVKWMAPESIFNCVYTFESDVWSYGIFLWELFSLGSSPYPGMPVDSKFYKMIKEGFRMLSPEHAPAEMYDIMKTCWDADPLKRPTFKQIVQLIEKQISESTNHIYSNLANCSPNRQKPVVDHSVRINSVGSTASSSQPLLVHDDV
Tyrosine-protein kinase Lyn (Homo sapiens), sequence (P07948 2-512 limits assumed): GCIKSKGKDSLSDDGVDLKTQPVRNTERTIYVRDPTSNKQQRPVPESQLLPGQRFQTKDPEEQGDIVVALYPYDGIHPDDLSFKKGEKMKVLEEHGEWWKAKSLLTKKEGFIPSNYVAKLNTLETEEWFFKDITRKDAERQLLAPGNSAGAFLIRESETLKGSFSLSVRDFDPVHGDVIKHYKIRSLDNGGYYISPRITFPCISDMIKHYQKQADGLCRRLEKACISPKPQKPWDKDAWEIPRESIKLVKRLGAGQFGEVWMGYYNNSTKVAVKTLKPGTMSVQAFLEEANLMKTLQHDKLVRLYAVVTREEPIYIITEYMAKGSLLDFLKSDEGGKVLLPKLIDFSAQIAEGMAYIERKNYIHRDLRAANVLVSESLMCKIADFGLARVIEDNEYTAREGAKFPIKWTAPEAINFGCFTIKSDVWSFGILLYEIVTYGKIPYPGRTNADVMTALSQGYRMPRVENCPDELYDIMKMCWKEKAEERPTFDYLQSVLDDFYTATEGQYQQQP
Mast/stem cell growth factor receptor Kit (Homo sapiens), P10721 [D816V], sequence (P10721 whole entry D816V): as the sequence (P10721 whole entry) above, with D816V counted along it
Tyrosine-protein kinase Lck (Homo sapiens), sequence (P06239 2-509 limits assumed): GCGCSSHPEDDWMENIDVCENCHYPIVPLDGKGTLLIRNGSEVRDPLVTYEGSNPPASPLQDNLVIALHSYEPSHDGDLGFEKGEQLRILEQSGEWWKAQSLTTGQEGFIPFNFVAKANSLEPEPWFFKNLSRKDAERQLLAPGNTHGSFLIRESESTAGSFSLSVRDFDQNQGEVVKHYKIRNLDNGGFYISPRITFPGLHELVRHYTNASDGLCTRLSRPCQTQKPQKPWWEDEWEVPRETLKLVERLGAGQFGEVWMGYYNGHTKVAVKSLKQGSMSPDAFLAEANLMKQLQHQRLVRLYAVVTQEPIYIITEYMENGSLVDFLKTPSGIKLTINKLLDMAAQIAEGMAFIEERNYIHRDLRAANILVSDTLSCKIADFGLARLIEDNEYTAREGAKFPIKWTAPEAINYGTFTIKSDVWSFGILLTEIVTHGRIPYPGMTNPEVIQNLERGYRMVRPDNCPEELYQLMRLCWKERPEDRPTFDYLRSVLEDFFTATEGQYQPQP
Mast/stem cell growth factor receptor Kit (Homo sapiens), P10721 [T670I], sequence (P10721 whole entry T670I): as the sequence (P10721 whole entry) above, with T670I counted along it
Hepatocyte growth factor receptor (Homo sapiens), sequence (P08581 whole entry): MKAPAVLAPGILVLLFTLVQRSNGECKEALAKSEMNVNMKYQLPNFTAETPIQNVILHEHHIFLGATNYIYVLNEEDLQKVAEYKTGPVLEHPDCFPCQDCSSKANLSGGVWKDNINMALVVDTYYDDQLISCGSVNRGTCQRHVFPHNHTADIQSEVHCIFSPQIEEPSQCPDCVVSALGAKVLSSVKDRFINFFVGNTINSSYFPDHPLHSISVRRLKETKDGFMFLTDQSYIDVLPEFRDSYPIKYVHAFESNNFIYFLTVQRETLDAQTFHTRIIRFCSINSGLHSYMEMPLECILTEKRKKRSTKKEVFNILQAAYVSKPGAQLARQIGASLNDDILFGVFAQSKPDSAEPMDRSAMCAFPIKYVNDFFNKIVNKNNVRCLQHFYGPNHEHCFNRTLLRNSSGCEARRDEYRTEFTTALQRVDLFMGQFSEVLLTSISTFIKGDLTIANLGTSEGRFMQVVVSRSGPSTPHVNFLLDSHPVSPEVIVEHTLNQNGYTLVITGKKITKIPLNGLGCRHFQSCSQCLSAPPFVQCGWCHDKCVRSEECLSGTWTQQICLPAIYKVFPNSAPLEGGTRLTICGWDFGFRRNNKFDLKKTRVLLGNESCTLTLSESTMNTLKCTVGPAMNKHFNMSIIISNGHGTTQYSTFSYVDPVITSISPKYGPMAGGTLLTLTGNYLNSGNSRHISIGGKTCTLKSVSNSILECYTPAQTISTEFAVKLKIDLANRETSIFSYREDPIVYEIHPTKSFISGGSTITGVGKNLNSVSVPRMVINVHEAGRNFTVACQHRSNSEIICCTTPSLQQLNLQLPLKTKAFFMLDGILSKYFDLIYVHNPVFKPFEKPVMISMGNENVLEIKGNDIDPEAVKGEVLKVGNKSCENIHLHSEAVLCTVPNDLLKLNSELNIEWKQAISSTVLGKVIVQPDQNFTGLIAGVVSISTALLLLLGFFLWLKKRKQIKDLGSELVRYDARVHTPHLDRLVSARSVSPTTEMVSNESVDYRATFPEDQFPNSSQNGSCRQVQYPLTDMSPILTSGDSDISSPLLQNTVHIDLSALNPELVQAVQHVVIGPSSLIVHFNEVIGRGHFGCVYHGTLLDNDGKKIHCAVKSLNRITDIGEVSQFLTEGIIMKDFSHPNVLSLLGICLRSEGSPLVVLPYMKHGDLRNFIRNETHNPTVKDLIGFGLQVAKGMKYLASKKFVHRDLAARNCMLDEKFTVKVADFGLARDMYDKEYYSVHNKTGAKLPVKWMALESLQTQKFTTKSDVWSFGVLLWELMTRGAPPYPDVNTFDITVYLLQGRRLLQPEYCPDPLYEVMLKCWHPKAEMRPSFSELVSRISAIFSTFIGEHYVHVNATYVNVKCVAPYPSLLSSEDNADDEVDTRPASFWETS
Leukocyte tyrosine kinase receptor (Homo sapiens), sequence (P29376 whole entry): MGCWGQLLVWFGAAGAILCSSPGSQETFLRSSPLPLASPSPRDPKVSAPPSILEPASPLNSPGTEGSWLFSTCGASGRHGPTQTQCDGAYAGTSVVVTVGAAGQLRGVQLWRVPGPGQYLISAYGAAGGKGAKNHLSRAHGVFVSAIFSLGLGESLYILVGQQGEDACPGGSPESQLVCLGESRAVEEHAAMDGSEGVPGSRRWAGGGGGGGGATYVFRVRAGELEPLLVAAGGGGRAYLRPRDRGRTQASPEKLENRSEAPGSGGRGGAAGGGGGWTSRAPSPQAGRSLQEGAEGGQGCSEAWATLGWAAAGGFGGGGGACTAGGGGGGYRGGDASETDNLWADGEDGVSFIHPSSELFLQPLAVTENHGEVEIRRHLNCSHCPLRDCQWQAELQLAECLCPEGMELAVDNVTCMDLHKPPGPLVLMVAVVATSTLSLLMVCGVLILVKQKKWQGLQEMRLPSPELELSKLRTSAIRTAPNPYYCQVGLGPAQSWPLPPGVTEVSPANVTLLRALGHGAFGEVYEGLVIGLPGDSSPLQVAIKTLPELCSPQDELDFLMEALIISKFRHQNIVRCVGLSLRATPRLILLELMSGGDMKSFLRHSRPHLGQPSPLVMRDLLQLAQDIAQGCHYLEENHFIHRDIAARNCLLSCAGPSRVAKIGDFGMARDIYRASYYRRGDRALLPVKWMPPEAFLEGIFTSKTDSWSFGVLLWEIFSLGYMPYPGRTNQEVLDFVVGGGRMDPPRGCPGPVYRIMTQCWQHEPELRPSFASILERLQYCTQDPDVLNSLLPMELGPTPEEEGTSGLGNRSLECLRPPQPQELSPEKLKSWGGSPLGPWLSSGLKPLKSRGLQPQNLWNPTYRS
Mast/stem cell growth factor receptor Kit (Homo sapiens), P10721 [V560G], sequence (P10721 whole entry V560G): as the sequence (P10721 whole entry) above, with V560G counted along it

`CCNC(=O)O[C@H]1CN[C@H](C#Cc2cc3ncnc(Nc4ccc(OCc5cccc(F)c5)c(Cl)c4)c3s2)C1`: the inhibition (in general, the relative decrease from the control value, in per cent) in assay [1] came out at 2.58%; in assay [2] it was 2.43%; in [3], 3.63%; in [4] it was 2.76%; in [5] it was 0.45%; in assay [6], 0.45%. Moreover, the inhibition in assay [7] was 5%; in assay [8], 3.42%; in [9], 3.76%; in [10], 3.21%; in assay [11] it was 2.99%; in assay [12], 5.67%. Besides, the inhibition is 3.68% in assay [13]; 2.23% in assay [14]; 1.7% in assay [15]; 0.26% in assay [16]; 7.09% in assay [17]; 3.78% in assay [18]. The inhibition was found to be 1.15% in [19] and 2.4% in assay [20].
Consider `CCn1c(-c2nonc2N)nc2c(C#CC(C)(C)O)ncc(OC3CCNCC3)c21`, for which the inhibition was 3.87% in assay [1]; 4.97% in assay [2]; 6.05% in assay [3]; 1.16% in [4]; -0.54% in assay [5]; -0.47% in [6]. In addition, the inhibition in assay [7] came out at 0.39%; in assay [8], 2.33%; in [9] it was 4.05%; in [10], 1.83%; in assay [11], 3.06%; in assay [12] it was 4.34%. The inhibition in assay [13] amounted to 4.35%; in [14] it was 2.01%; in assay [15], 2.89%; in [16], 3.67%; in [17] it was 2.19%; in assay [18], 5.39%. The inhibition is -3.51% in assay [19] and 3.1% in [20].
Regarding `CCn1cc(-c2ccnc3[nH]ccc23)c(-c2cccc(NC(=O)Nc3ccc(OCc4ccccc4)cc3)c2)n1`, the inhibition in assay [1] is -0.41%; in [2], 1.35%; in [3] it was -0.05%; in assay [4], -1.41%; in [5] it was -1.25%; in [6], -1.87%. Moreover, the inhibition in assay [7] was -1.14%; in [8], 2.58%; in [9], 21.8%; in [10] it was 1.35%; in assay [11], -0.91%; in assay [12], 5.25%. Also, the inhibition was 19.4% in assay [13]; 2.62% in [14]; 13.6% in assay [15]; 0.66% in [16]; 8.39% in assay [17]; 9.54% in assay [18]. For the same molecule, the inhibition in assay [19] is 46.4%; in assay [20], -1.52%.
For the molecule `CNC(=O)c1cc(-c2ccc(F)cc2)cc(-c2ccc(S(=O)(=O)N3CCCC3)cc2)c1N`, the inhibition is 3.53% in [1]; 3.32% in assay [2]; 1.27% in assay [3]; 3.02% in assay [4]; 1.68% in assay [5]; -2.57% in assay [6]. The inhibition in [7] came out at 1.97%; in assay [8], 2.58%; in [9] it was 2.91%; in assay [10], 2.81%; in assay [11], 3.29%; in [12] it was 2.72%. Moreover, the inhibition in assay [13] worked out at 2.56%; in [14] it was 1.59%; in assay [15], 1.39%; in [16] it was 0.74%; in [17], 2.3%; in assay [18], 3.93%. For the same molecule, the inhibition in assay [19] worked out at 5.04%; in assay [20], 2.8%.
Consider `CN1CCC(n2cnc(-c3ccc(F)cc3)c2-c2ccnc(N)n2)CC1`, for which the inhibition in [1] is 9.51%; in [2] it was 5.49%; in assay [3] it was 7.78%; in assay [4], 4.69%; in assay [5], 3.03%; in assay [6], -0.68%. In addition, the inhibition came to 3.94% in assay [7]; 2.45% in [8]; 13.7% in [9]; 2.54% in assay [10]; 4.69% in [11]; 1.99% in assay [12]. Also, the inhibition worked out at 10.1% in assay [13]; 1.43% in assay [14]; 6.85% in assay [15]; 0.51% in [16]; 6.73% in assay [17]; 2.36% in assay [18]. Besides, the inhibition in [19] came to 0.93%; in assay [20], 0.53%.
`FC(F)(F)c1cccc(-c2nn3ncccc3c2-c2ccnc(Nc3ccc4c(c3)OCCO4)n2)c1`: the inhibition in [1] was 24.6%; in assay [2], 1.11%; in [3] it was 1.8%; in assay [4], 0.93%; in assay [5], 3.06%; in assay [6] it was -1%. Also, the inhibition in assay [7] is 5.35%; in assay [8], 9.37%; in assay [9], 45.8%; in assay [10], 2.06%; in assay [11], 1.73%; in assay [12], 7.06%. The inhibition in [13] was found to be 39.5%; in assay [14], 5.18%; in [15], 33.9%; in assay [16] it was 4.3%; in assay [17] it was 40%; in assay [18], 7.83%. Besides, the inhibition in [19] was 5.36%; in [20], 1.28%.
Regarding `CCN(CC)S(=O)(=O)c1ccc(OC)c(Nc2ncc(-c3ccccc3)o2)c1`, the inhibition in assay [1] was 87.8%; in assay [2], 3.78%; in assay [3] it was 6.46%; in assay [4], 3.41%; in assay [5], 48.3%; in assay [6] it was 7.63%. Also, the inhibition in assay [7] is 13.6%; in assay [8] it was 4.39%; in [9] it was 24.8%; in assay [10], -0.3%; in assay [11] it was -0.4%; in assay [12], 4.63%. The inhibition was found to be 34.8% in assay [13]; 4.28% in [14]; 28.9% in assay [15]; 0.62% in [16]; 2.09% in assay [17]; 3.7% in [18]. Also, the inhibition was 4.3% in [19] and -2.42% in assay [20].

These data come from ChEMBL document CHEMBL1961873, “Compounds: GSK PKIS; Assays: Nanosyn kinase panel” (2012).
